SW480 rereplic: inducers of DNA re-replication in SW480 colon cancer cells; Potency, µM (titrated, usually from 46.1 µM), most hits filed as activators; AID 624297; hit rate 1.8% among 340,000; SW480 DNA re-replication, Hoechst DNA content imaging, 48 h; also: nearly all actives have a fitted effect of over 55% in size
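SW480 cells exposed to compounds for 48 hr at 37 C, 5% CO2, then Hoechst-stained 40 min. Nuclear DNA content imaged by fluorescence scanning (405 nm excitation, 500-530 nm emission); re-replication scored as increased high-intensity nuclei.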
MCF10A rerep: DNA re-replication induction in MCF 10a cells; Potency, µM (series often up to 46.1 µM), usual class: activators; MCF 10A DNA re-replication, Hoechst nuclear intensity, 48 h; hit rate 2.9% among 350,000; also: nearly all actives have a fitted effect of over 50% in size
D3 ag: agonists of human D3 dopamine receptor; max activation, %; D3R DiscoveRx beta-arrestin cells, luminescence, 90 min; hit rate 0.58% among 410,000; P35462; in the data active = max activation above about 30%
Target sequence (P35462 whole entry, looked up): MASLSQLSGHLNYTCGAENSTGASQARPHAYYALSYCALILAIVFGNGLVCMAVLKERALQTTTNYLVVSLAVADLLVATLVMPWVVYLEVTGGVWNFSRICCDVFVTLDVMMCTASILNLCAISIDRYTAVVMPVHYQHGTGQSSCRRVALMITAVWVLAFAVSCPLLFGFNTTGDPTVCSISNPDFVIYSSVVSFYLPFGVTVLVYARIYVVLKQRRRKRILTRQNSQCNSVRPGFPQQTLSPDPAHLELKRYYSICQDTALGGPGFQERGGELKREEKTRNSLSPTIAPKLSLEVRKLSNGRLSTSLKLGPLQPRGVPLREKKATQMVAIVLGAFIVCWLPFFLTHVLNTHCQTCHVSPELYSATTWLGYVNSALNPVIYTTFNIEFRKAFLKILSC
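Agonist-mode cell screen: cells plated at 1500/well and incubated overnight at 37 °C, then exposed to library compounds for 90 min at 37 °C. Detection reagent was added for 30–60 min at room temperature, and luminescence was read.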
KB-V1 MDR tox: kills drug-selected multidrug resistant KB-V1 cells; KB-V1 MDR cells viability, CellTiter-Glo, 72 h; Potency, µM (titrated, usually from 46.1 µM), actives largely listed as cytotoxic; hit rate 3.4% among 400,000; AID 1347076; also: nearly all actives have a fitted effect of over 60% in size
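Readout: CellTiter-Glo luminescence, 10 min after addition. Cells: KB-V1 MDR subline, 72 h at 37 degrees C with compound. Analysis: corrected, normalized data fitted to concentration-effect curves.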
DRD3 antagonist: antagonists of human D3 dopamine receptor. AID 652054. hit rate 2.5% among 360,000. D3R cells, DiscoveRx beta-arrestin luminescence, antagonist mode; active compounds read low. max response, negative = inhibition, %. P35462; in the data active = max response below about -50%; inconclusive = no clear call, values can overlap the other calls
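Cells expressing the human receptor were seeded at 1500 cells/well, incubated overnight at 37 degrees C in 5% CO2, then exposed to library compounds with dopamine controls for 90 minutes at 37 degrees C before luminescent detection.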
KB-3-1 cytotox: kills parental KB-3-1 adenocarcinoma cells. KB-3-1 viability, CellTiter-Glo ATP luminescence, 72 h. AID 1347075. hit rate 1.4% among 400,000. Potency, µM (series often up to 46.1 µM), hits mostly cytotoxic; also: nearly all actives have a fitted effect of over 60% in size
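Here the drug-naive KB-3-1 line serves as comparator for MDR sub-line selectivity; cells received compound titrations, 72 h at 37 °C, then CellTiter-Glo readout.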
Each line names hits and unclear results; the compound was inactive in the other large screens. This is a sample that favours compounds with a hit; in the whole collection about 8.9% have one here. Unless noted, calls follow the shape of the dose curve; as a rule, active = well fitted curve in the direction sought with a large enough effect; inconclusive = small, poorly fitted or top-dose-only effect, or another doubt; inactive = no such curve, though single readings can be large; an effect the other way counts as inactive or inconclusive.

Cc1cc(=O)[nH]c2nnc(SCc3cccc(F)c3)n12	none (no result: SW480 rereplic, MCF10A rerep, KB-V1 MDR tox, DRD3 antagonist, KB-3-1 cytotox)
CC1=NN(C(=S)Nc2ccccc2)C(c2ccccc2)C1 (centres undefined)	DRD3 antagonist inconclusive
CCOC(=O)C1=C(C)Nc2ccc(C)cc2S1	DRD3 antagonist inconclusive
Cc1ccc2[nH]c3c(=O)n(CC(=O)Nc4ccccc4N4CCN(C)CC4)ncc3c2c1	SW480 rereplic 21µM, MCF10A rerep inconclusive, DRD3 antagonist -55
Cc1cnc(NC(=O)c2nn(C)cc2[N+](=O)[O-])s1	SW480 rereplic 3.7µM, MCF10A rerep 4.1µM, KB-V1 MDR tox inconclusive, KB-3-1 cytotox inconclusive
COC(=O)c1ccc(COc2ccc(C)cc2[N+](=O)[O-])o1	MCF10A rerep 1.8µM
COc1ccc2oc(=O)c(-c3csc(Nc4cccc(O)c4)n3)cc2c1	SW480 rereplic inconclusive, MCF10A rerep 23.1µM, KB-V1 MDR tox inconclusive
O=C(NCc1ccco1)c1cccnc1-c1nc2ccccc2s1	KB-V1 MDR tox 13µM, DRD3 antagonist inconclusive
CC(SCc1ccccc1)C(=O)Nc1ccccc1F (centres undefined)	none
O=C(NCC1CCCO1)c1csc2c1CCCCC2 (centres undefined)	MCF10A rerep 2.6µM
Cn1c2cc(S(C)=O)sc2c2cnn(Cc3cccc(O)c3)c(=O)c21 (centres undefined)	none (no result: SW480 rereplic, MCF10A rerep, D3 ag, DRD3 antagonist)
O=C(Nc1nc(-c2ccc(F)c(F)c2)cs1)c1cnccn1	none
Cc1cc(C)cc(NC(=O)COCc2cc(-c3ccc4c(c3)OCO4)on2)c1	none (no result: SW480 rereplic, MCF10A rerep, DRD3 antagonist)
CC1(C)CC(=O)C2=C(C1)OC(N)=C(C#N)C2c1cccc(OC(=O)c2ccco2)c1 (centres undefined)	DRD3 antagonist -90.4
CC(=O)c1ccc(NC(=O)CSc2nc(-c3cccc(F)c3)nc3c2c(=O)n(C)c(=O)n3C)cc1	none (no result: SW480 rereplic, MCF10A rerep, DRD3 antagonist)
CCOC(=O)C(CC)Sc1ncnc2c1c(-c1ccccc1)cn2-c1ccc(OC)cc1 (centres undefined)	none (no result: SW480 rereplic, MCF10A rerep, DRD3 antagonist)
Cc1onc(-c2ccccc2Cl)c1C(=O)Oc1cc(N)n(S(=O)(=O)c2ccc(F)cc2)n1	MCF10A rerep inconclusive
O=C(Nc1ccccc1)c1cc([N+](=O)[O-])ccc1NCc1cccnc1	SW480 rereplic 1.3µM
Cc1ccc(-c2cc(C(=O)OCC(=O)NC3CC3)c3ccccc3n2)cc1	none
CC(C)Nc1nc(NCCN2CCCC2)c2sc(-c3ccccc3)cc2n1	KB-V1 MDR tox inconclusive, DRD3 antagonist -64.9 (no result: SW480 rereplic, MCF10A rerep)
CCOC(=O)c1c(S(=O)(=O)NCC(=O)Nc2ccc(C)c(N(C)C)c2)c(C)n(C)c1C	none (no result: SW480 rereplic, MCF10A rerep, DRD3 antagonist)
COc1ccc(-c2cc(C(=O)O)n(Cc3ccccc3)n2)cc1	KB-V1 MDR tox inconclusive (no result: SW480 rereplic, MCF10A rerep, DRD3 antagonist)
O=C(CSc1nccn1Cc1ccc(F)cc1)NCc1ccco1	none (no result: SW480 rereplic, MCF10A rerep, KB-V1 MDR tox, DRD3 antagonist, KB-3-1 cytotox)
CCOC(=O)c1ccc(N2C(=O)c3[nH]nc(-c4ccc(C)cc4)c3C2c2ccc(O)c(OCC)c2)cc1 (centres undefined)	KB-V1 MDR tox inconclusive, KB-3-1 cytotox inconclusive (no result: SW480 rereplic, MCF10A rerep, DRD3 antagonist)
CCOC(=O)c1[nH]ncc1CN1CCCC(C(=O)c2ccc(OC)c(OC)c2)C1 (centres undefined)	none
COc1ccc(-c2c(C(C)=O)c(C)nc3sc4c(=N)n(N)cnc4c23)cc1	SW480 rereplic inconclusive, KB-V1 MDR tox 18.4µM, KB-3-1 cytotox inconclusive
CC(C)(C)C1CCc2onc(C(=O)NC3CCCC3)c2C1 (centres undefined)	MCF10A rerep inconclusive, KB-V1 MDR tox 16µM, KB-3-1 cytotox inconclusive
COc1ccccc1N1C(C)=CC(=C(C#N)c2nc3ccccc3s2)C=C1C	SW480 rereplic 18µM, MCF10A rerep inconclusive, KB-3-1 cytotox inconclusive
O=C(Nc1ccccc1C(=O)NCC1CCCO1)c1ccc(Cl)cc1Cl (centres undefined)	KB-V1 MDR tox 6.5µM
COc1ccc(Nc2nc(C)cc(C)n2)cc1Cl	none
Cc1nc2c(sc(=S)n2Cc2ccco2)c(=O)n1CC(=O)Nc1cc(F)ccc1F	MCF10A rerep 23µM
O=C(Nc1c(F)cc(F)cc1Br)c1cc(S(=O)(=O)N2CCN(c3ccccn3)CC2)ccc1F	none
Cc1cc(C)c(OCCNCc2ccccc2)c(C)c1	none
O=C(CS(=O)(=O)Cc1ccccc1)Nc1nc2c(s1)CCCC2	none
CCCOc1ccc(-c2nnn(CC(=O)Nc3cccc(C(=O)OC)c3)n2)cc1	KB-V1 MDR tox 13µM
CCN(CC)C1=N/C(=C\c2ccco2)C(=O)N1c1ccccc1	MCF10A rerep inconclusive, KB-V1 MDR tox inconclusive
Cc1nc(-c2ccccn2)nc(SCC(=O)c2ccc(F)cc2)c1Cl	none
CC(C)CC(NC(=O)c1ccc(Cl)cc1)C(=O)OCC(=O)c1ccc2c(c1)NC(=O)CO2 (centres undefined)	SW480 rereplic inconclusive, MCF10A rerep inconclusive, DRD3 antagonist -72.6, KB-3-1 cytotox 7.31µM
COC(=O)C1=C(C)N(Cc2ccccc2)C(=NCc2cccc(C(F)(F)F)c2)N[C@H]1c1cccc(F)c1	SW480 rereplic inconclusive, MCF10A rerep 11.6µM, KB-V1 MDR tox inconclusive, KB-3-1 cytotox inconclusive
CCCCNC(=O)CCC(=O)Nc1ccc2nc(N3CCC(C)CC3)cc(C)c2c1	SW480 rereplic inconclusive, MCF10A rerep 20.6µM
CC(/C=C/c1ccc(N(C)C)cc1)=N/N=C1/NC(=O)CC(C(=O)Nc2ccc(Cl)cc2)S1 (centres undefined)	SW480 rereplic 21µM, MCF10A rerep 6.5µM, DRD3 antagonist inconclusive
Cc1nn(C)c(=S)n1-c1ccc(Cl)cc1	DRD3 antagonist -52
C=CCc1c(C)nc(-c2ccccc2)nc1Nc1ccccc1O	MCF10A rerep 23µM
Cc1ccc(C(=O)COC(=O)CNC(=O)C(c2ccccc2)c2ccccc2)cc1[N+](=O)[O-]	DRD3 antagonist -64.4
C(=C\c1ccccc1)/CN1CCN(C(c2cccc3ccccc23)c2nnnn2-c2ccc3c(c2)OCCO3)CC1 (centres undefined)	DRD3 antagonist -72.6 (no result: SW480 rereplic, MCF10A rerep)
CN1CCN(/N=C/c2ccc(N(c3ccccc3)c3ccccc3)cc2)CC1	MCF10A rerep 16µM, DRD3 antagonist inconclusive
Cc1ccn2c(Nc3ccccc3C)c(-c3ccccn3)nc2c1	MCF10A rerep inconclusive, KB-V1 MDR tox inconclusive, DRD3 antagonist -59, KB-3-1 cytotox inconclusive
CCCSc1ncc(Cl)c(C(=O)Nc2ccc(S(=O)(=O)N3CCCC(C)C3)cc2)n1 (centres undefined)	none (no result: SW480 rereplic, MCF10A rerep, KB-V1 MDR tox, DRD3 antagonist, KB-3-1 cytotox)
CCC(CC)C(=O)Nc1ccc(OCc2cc(=O)n3ccc(C)cc3n2)cc1	none (no result: SW480 rereplic, MCF10A rerep, DRD3 antagonist)
Cc1[nH]n(-c2ccccc2)c(=O)c1C(C[N+](=O)[O-])c1ccc(Cl)cc1 (centres undefined)	SW480 rereplic 16.4µM, MCF10A rerep inconclusive
